Compound activity: PubChem BioAssay, National Center for Advancing Translational Sciences (NCATS)
Only some compounds are listed: those with a hit (about 2.8% of all), similar ones and a draw of the others.
HTT cytoprotect: qHTS Multiplex Assay to Identify Dual Action Probes in a Cell Model of Huntington: Cytoprotection (ATP); PC12 HTT-Q103 induced, cytoprotection, ATP luminescence, 40 h; Potency, µM (top dose mostly 56.4 µM), hits mostly activators; hit rate 0.14% among 230,000; note: nearly all actives have a fitted effect of over 45% in size
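Compounds added alongside 100 nM tebufenozide, which induces toxic Q103 huntingtin exon 1-GFP in stable PC12 cells; surviving cells quantified by luminescent ATP measurement. Medium: phenol red-free DMEM, 5% equine and 5% calf serum.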
TGFb SMAD3 inh: qHTS for Inhibitors of TGF-b; Potency, µM (highest dose often 46.1 µM), most hits filed as inhibitors; HepG2 CAGA-GFP TGF-b/SMAD3 reporter, GFP fluorescence, 18 h; TGF-beta stimulated, 500 pg/mL final; hit rate 1.2% among 410,000; note: nearly all actives have a fitted effect of over 65% in size
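HEPG2 CAGA-GFP cells (1000/well, DMEM with 1% FBS) were pre-incubated 2 h at 37 degrees C, given compound by pin tool, then stimulated with TGF-beta at 500 pg/mL final for 18 h before per-cell GFP fluorescence imaging.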
S2 tox: Viability Counterscreen for Primary qHTS for Inhibitors of ATXN expression; hit rate 0.49% among 400,000; Potency, µM (highest dose often 56.7 µM), actives largely listed as cytotoxic; AID 651635, 2014; S2 cells (HEK-293 line with an ATXN2-luciferase reporter) viability, CellTiter-Fluor protease fluorescence, 24 h; note: nearly all actives have a fitted effect of over 40% in size
HepG2 tox: qHTS for Inhibitors of TGF-b: Cytotox Counterscreen; HepG2 CAGA-GFP viability, ATP luminescence, 18 h; hit rate 0.76% among 410,000; Potency, µM (titrated, usually from 46.1 µM), most hits filed as cytotoxic
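CellTiter-Glo luminescence gave cytotoxicity after 18 hours at 37 degrees C. The cells were HepG2 CAGA-GFP in 1% FBS DMEM, stimulated with 500 pg/mL TGF-beta after compound addition. %Activity was normalised to no-cell wells (complete cell-killing) and DMSO (no toxicity), and curves were fitted and classified.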
ATXN2 expr inh: Primary qHTS for Inhibitors of ATXN expression. HEK-293 ATXN2-luciferase reporter, luminescence, 24 h. Potency, µM (top dose mostly 57 µM), usual class: inhibitors. AID 1745845, 2022. hit rate 0.72% among 360,000; note: nearly all actives have a fitted effect of over 55% in size
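qHTS (up to 57 uM final) was run with 24 h compound exposure of reporter cells at 37 °C. Each well was multiplexed: SteadyGlo luminescence measured ATXN2-luciferase expression after a fluorogenic Gly-Phe-AFC viability readout (25 uM final).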
HTT aggregate: qHTS Multiplex Assay to Identify Dual Action Probes in a Cell Model of Huntington: Aggregate Formation (GFP). PC12 HttQ103-GFP aggregates, Acumen cytometry, 40 h. Potency, µM (top dose mostly 46.1 µM), actives largely listed as inhibitors. hit rate 1.1% among 220,000; note: nearly all actives have a fitted effect of over 60% in size
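Huntingtin Q103 exon 1–GFP aggregates in induced PC12 cells (100 nM tebufenozide) were quantified by cytometry from lysates, with compounds dosed in titration.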
Hits are given with their value; i = inactive; ? = inconclusive; nt = no result shown; [ ] = dose if it differs, or a comment. Calls come from the whole dose curve; as a rule, active = well fitted curve in the direction sought with a large enough effect; inconclusive = small, poorly fitted or top-dose-only effect, or another doubt; inactive = no such curve, though single readings can be large; an effect the other way counts as inactive or inconclusive.

SMILES | HTT cytoprotect | TGFb SMAD3 inh | S2 tox | HepG2 tox | ATXN2 expr inh | HTT aggregate
COc1cccc(OC)c1C(=O)NCCc1ccccc1 | nt | i | i | i | i | nt
COC(=O)c1ccc(CN2CCOc3ccc(C(O)c4cccnc4)cc3C2)cc1 (stereo unspecified) | nt | nt | i | nt | nt | nt
CCN(c1ccccc1)S(=O)(=O)c1ccc2[nH]cc(C(=O)NCCOC)c(=O)c2c1 | i[10 µM] | i | i | i | i | i
COc1cc(OC)c(NC(=O)NCc2cccn2Cc2ccccc2)cc1Cl | nt | 8.9µM | ? | i | ? | nt
Cc1ccc(C(=O)Nc2cc(C(C)C)c(O)c(C(C)C)c2)cc1 | nt | ? | i | i | i | 10µM
CN(C)Cc1c(-c2ccc(Cl)cc2)nc2ccccn12 | i | i | i | i | i | 0.0316µM
O=C(NC1=NCCS1)C1COc2ccccc2O1 (stereo unspecified) | i | i | i | i | 2.5µM | i
CC1CCN(C(=S)c2cn(Cc3ccccc3F)c3ccccc23)CC1 | i | i | i | i | i | 16µM
COc1ccc(NC(=O)/C(Cl)=C(/Cl)S(=O)Cc2ccc(Cl)cc2)cn1 (stereo unspecified) | i | 2.2µM | 2.8µM | 2.5µM | 2.5µM | 4.5µM
Cc1cc2c(cc1C)CSC(c1ccccc1O)SC2 | i | 15.8µM | ? | i | i | i
O=C(C=Cc1cccc(S(=O)(=O)Nc2ccccc2)c1)NO | nt | nt | nt | nt | i | nt
COc1cccc(-c2sc3ccc(OC)cc3c2C#CC(C)(C)O)c1 | nt | 15.8µM | i | i | i | nt
CN(C)c1ccc(/C=C/c2sc3ccccc3[n+]2Cc2ccccc2)cc1 | nt | ? | nt | i | nt | nt
CCc1ccc(NC(=O)Cc2ccc(OC)cc2)cc1 | nt | nt | nt | nt | nt | i
COc1cccc2c1C(=O)C=C(C)C2=O | i[0.074 µM] | ? | nt | i | ? | 14.1µM
Cc1ccc(NC(=O)C2SC(=Nc3ccccc3)C(C(=O)Nc3ccc(Cl)cc3)=C2N)cc1 (stereo unspecified) | i | i | i | i | i | i
Cc1ccnc2c1ccc1c(C)ccnc12 | nt | 4.5µM | nt | 16µM | 5.3µM | nt
CC(=O)O[C@]1(C(C)=O)CC[C@H]2[C@@H]3C=C(C)C4=CC(=O)CC[C@]4(C)[C@@H]3CC[C@@]21C | nt | nt | nt | nt | i | nt
Clc1ccc2[nH]c3c(N4CCC5(CC4)OCCO5)ncnc3c2c1 | i | i | ? | i | ? | 8.9µM
Cc1cccc(Oc2ccc(NC(=O)c3ccccc3C(=O)O)cc2)c1C | i | i | i | i | i | i
CNc1ncnc2c1ncn2[C@H]1C[C@@H](OP(=O)(O)O)[C@H](COP(=O)(O)O)O1 | i[1.9 µM] | nt | nt | nt | nt | nt
O=C(Nc1ccc(F)cc1F)C1CCCN1S(=O)(=O)c1cccc2nsnc12 (stereo unspecified) | nt | 16µM | i | i | i | nt
Cc1cc(C(C)(C)C)cc(C)c1S(=O)(=O)N1CC(=O)Nc2ccccc21 | i[10 µM] | ? | i | 13µM | i | i[9.22 µM]
C=CCC[C@@H](Cc1ccc(F)cc1)C(=O)OC[C@@H](NC(=O)[C@H](CC=C)CC(=O)N(CCO)Cc1ccccc1)c1ccccc1 | nt | ? | ? | i | ? | nt
CN1CCN(CCCNC(=O)c2ccc(/C=C3/Sc4ccccc4N(Cc4cccc(Cl)c4)C3=O)cc2)CC1 | i | ? | ? | i | nt | ?
CC(C)n1nc(-c2cc3cc(O)ccc3[nH]2)c2c(N)ncnc21 | nt | nt | ? | nt | 5µM | nt
